Data taken from ChEMBL document CHEMBL1201862, “PubChem BioAssay data set” (2004).
The whole screen tested about 220,000 compounds, of which about 16,000 (7.3%) were called active. About 25% were inconclusive and are not listed. The calls are words filed in the database; no cut-off is given here. The full list was thinned out, with actives kept by preference.

Target: T1, Aldehyde dehydrogenase 1A1 (Homo sapiens) (UniProt P00352)
T1 sequence (whole entry): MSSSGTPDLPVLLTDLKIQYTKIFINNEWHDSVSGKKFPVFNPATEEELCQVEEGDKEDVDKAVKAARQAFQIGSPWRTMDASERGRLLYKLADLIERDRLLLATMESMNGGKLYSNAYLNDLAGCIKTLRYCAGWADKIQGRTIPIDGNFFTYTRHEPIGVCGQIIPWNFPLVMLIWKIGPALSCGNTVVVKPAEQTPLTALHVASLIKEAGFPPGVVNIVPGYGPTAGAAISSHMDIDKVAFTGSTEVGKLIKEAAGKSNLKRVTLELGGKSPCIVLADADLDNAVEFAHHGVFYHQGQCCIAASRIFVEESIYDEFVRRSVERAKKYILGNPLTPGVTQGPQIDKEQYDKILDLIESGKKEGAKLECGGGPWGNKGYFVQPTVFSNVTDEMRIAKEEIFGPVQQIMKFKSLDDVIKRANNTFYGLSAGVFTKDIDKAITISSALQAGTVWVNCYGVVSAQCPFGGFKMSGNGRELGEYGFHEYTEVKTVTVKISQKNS
Experiment: qHTS Assay for Inhibitors of Aldehyde Dehydrogenase 1 (ALDH1A1). [Related pubchem assays: 1030 (qHTS Validation Assay for Inhibitors of aldehyde dehydrogenase 1 (ALDH1A1))]
Type: functional

Potency, inactive:
N#CC1=C(N)Oc2c(oc(CO)cc2=O)C12C(=O)Nc1ccc(Cl)cc12 (centres undefined)
CC(C(=O)NN=C(c1ccccc1)c1ccccc1)N1CCCC1 (centres undefined)
CCc1ccc(Oc2coc3cc(OCC(=O)Nc4cc(C)ccc4C)ccc3c2=O)cc1
CCOC(=O)CN1C(=O)N[C@@H](c2cccc(C(F)(F)F)c2)C(C(=O)OC)=C1C
O=C(N/N=C/c1ccc2c(c1)OCO2)c1ccc(Br)o1
C[C@@H]1C[C@H]2[C@@H]3C[C@H](F)C4=CC(=O)C=C[C@]4(C)[C@@]3(F)[C@@H](O)C[C@]2(C)[C@@]1(O)C(=O)CO
O=C(O)c1ccc2c(c1)CC(c1ccccc1)OC2=O (centres undefined)
O=C(Cn1c2ccccc2c(=O)c2cc([N+](=O)[O-])ccc21)Nc1ccccc1Cl

Potency, active:
O=C(c1no[n+]([O-])c1C(=O)c1csc2ccccc12)c1csc2ccccc12 3.55 µM
COc1ccc(N2CC(C(=O)OCC(=O)c3cccc(OC)c3)CC2=O)cc1 (centres undefined) 224 µM
CCOC(=O)N1CCN(c2nc3ccccc3nc2C(C#N)C(=O)NCCc2ccccc2)CC1 (centres undefined) 398 µM
CC(C)C1SC(N/N=C/c2ccco2)=NC1=O (centres undefined) 200 µM
CC(=O)OCc1ccccc1 20 µM
O=C(/C=C/c1ccc(Cl)cc1)c1cccs1 12.6 µM
